Assay in all cases: PBM binding z-score (relative to random genomic background probes); higher = stronger binding; sequences stand for … in GC…GCGATTGACAGCGTAGAATGAAGG
Experiment [1] deals with RARb homodimer (NR concentration 270 nM). In short, it runs like this:
(§1)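 The probes on custom Agilent 4×180K protein-binding microarrays were double-stranded, with 34-nt variable regions bearing direct-repeat seeds, single-nucleotide variants, half-site ablations and random human genomic background sequences. Incubation lasted 1 h with ligand-free nuclear receptor dimers in PBS pH 7.4, 2% milk, 0.02% Triton X-100, 1 mM DTT, 0.2 mg/mL BSA and 0.4 mg/ml salmon testes DNA. Antibodies against each partner (one per run) detected bound dimers, and fluorescence scans were regression-normalized. Binding z-scores take the random background probes as reference.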

Experiment [2] has as its system RARg:RXRa (NR concentration 270 nM, RXRa partner concentration 90 nM). In short, it runs like this:
as §1

In experiment [3] the test system is RARg homodimer (NR concentration 270 nM). The procedure, abridged:
as §1

Experiment [4] concerns RXRa DBDmut IVT, anti-RXR (DBD mutation: RXRa K156A/R161A, NR concentration 90 nM). The procedure, abridged:
as §1

Experiment [5] has as its system RXRa homodimer (NR concentration 180 nM). In short, it runs like this: as §1
Experiment [6] has as its system THRa:RXRa (NR concentration 90 nM, RXRa partner concentration 90 nM). In short, it runs like this:
as §1

For experiment [7], the system named is THRa homodimer (NR concentration 90 nM). The procedure, abridged:
as §1

For experiment [8], the system named is VDR:RXRa (NR concentration 270 nM, RXRa partner concentration 90 nM). In short, it runs like this:
as §1

The test system of experiment [9] is VDR homodimer (NR concentration 270 nM). In short, it runs like this: as §1

With CATACAGGGTCAGCTAGGCCAGAGTAGGGACGGC, the PBM binding z-score in [1] came to 3.14; in [2], 4.44; in experiment [3] it was 4.26; in experiment [4] it was 1.44; in experiment [5], 4.42; in experiment [6] it was 3.1. The PBM binding z-score in [7] came out at 0.753; in experiment [8], 3.8; in experiment [9], 1.32.

Regarding CTTGAAAGGTCGGTTGAGGTGAGTATACGGATAA, the PBM binding z-score in [1] was 2.58; in [2], 2.6; in [3], 2.68; in experiment [4], 1.35; in [5], 2.5; in [6], 4.93. The PBM binding z-score amounted to 1.42 in experiment [7], 2.66 in experiment [8] and 0.867 in experiment [9].

With ATATGTAGGTTACATCCGGGCCATTCAGGCTATG, the PBM binding z-score in experiment [1] came out at 0.788; in experiment [2], 1.35; in experiment [3], 0.995; in experiment [4], 0.497; in experiment [5], 0.936; in experiment [6], 2.04. For the same sequence, the figures for the PBM binding z-score in [7], in [8] and in [9] were 0.851, 0.659 and 0.406, respectively.

As for CAGCCTAGGTCAGGACCAGTATAGGAGGAACGTT, the PBM binding z-score was 1.97 in experiment [1]; 2.81 in experiment [2]; 3.89 in experiment [3]; -0.0885 in experiment [4]; 1.7 in [5]; 1.94 in experiment [6]. Besides, the PBM binding z-score was 0.463 in experiment [7], 0.522 in experiment [8] and -0.0387 in experiment [9].

Turning to CCAGACAGGGGAGAAGGTAACTCAGCCTCGATTA, the PBM binding z-score in [1] was -0.0846; in [2], -0.296; in [3], -0.226; in [4], 0.218; in experiment [5] it was -0.357; in [6], -0.218. For the same sequence, the PBM binding z-score in experiment [7] is -0.17; in experiment [8], -0.544; in [9] it was -0.316.

As for ATCTCTAGGTAACCAAGATCAGTGAATGCCGAAC, the PBM binding z-score is -0.128 in experiment [1]; 0.35 in experiment [2]; 0.445 in experiment [3]; -0.167 in experiment [4]; 0.343 in experiment [5]; 0.734 in experiment [6]. For the same sequence, the PBM binding z-score in experiment [7] was 0.469; in experiment [8], 0.294; in [9], -0.138.

Consider CCAGACAGGTGAAAAGTAACTCAGTCTGGTACGC, for which the PBM binding z-score in [1] was -0.15; in experiment [2], 0.316; in experiment [3] it was 0.402; in [4] it was 0.15; in experiment [5] it was 0.307; in experiment [6] it was -0.0735. For the same sequence, the values for the PBM binding z-score in experiment [7], in experiment [8] and in [9] were -0.599, 0.113 and -0.225, respectively.

Regarding AGTCAAAGTTTACTAGGTAACGTAAGATTCAGCT, the PBM binding z-score was 0.795 in experiment [1]; 0.885 in [2]; 1.46 in experiment [3]; 1.44 in experiment [4]; 0.16 in experiment [5]; 0.591 in [6]. For the same sequence, the PBM binding z-score was -0.0944 in experiment [7], 0.363 in experiment [8] and 0.294 in [9].

In the case of AGAATGAGGTTACCAAAGATCCGGGAAACGCTTG, the PBM binding z-score in experiment [1] came to 0.848; in experiment [2], 1.96; in experiment [3] it was 1.65; in experiment [4], 1.05; in experiment [5] it was 2.5; in [6], 2.61. Further, the PBM binding z-score in [7] worked out at 0.714; in experiment [8] it was 1.16; in [9], 0.252.

Take TCGAGAAGGTTAGTCGGGGCATTCAGCCAACATA: the PBM binding z-score in experiment [1] came out at 0.99; in experiment [2], 0.634; in experiment [3], 0.546; in [4], 0.877; in [5], 0.644; in experiment [6] it was 1.79. The PBM binding z-score in experiment [7] was found to be 0.0413; in experiment [8] it was 3.71; in experiment [9] it was 1.2.

ACTAGTTGGTCAGCTGAGGTTACACACAATTCGG: the PBM binding z-score in experiment [1] is 2.03; in experiment [2], 1.46; in experiment [3], 1.69; in [4] it was 0.642; in experiment [5], 1.31; in [6], 3.86. Also, the PBM binding z-score in [7] was 1.97; in [8], 1.59; in experiment [9], 1.01.

As to TGAATGAGGTTAAAGATCAGGCAACGTGGCGTCG, the PBM binding z-score in [1] was 0.653; in [2] it was 2.44; in [3] it was 1.16; in [4], 1.02; in experiment [5], 3.63; in [6], 2.71. Besides, the PBM binding z-score in experiment [7] is 0.312; in experiment [8] it was 1.88; in [9], 0.286.

For the sequence AGAATTAGGTTAAGATCAGGGAAACAGAATACAT, the PBM binding z-score in experiment [1] was 0.701; in experiment [2], 1.04; in experiment [3] it was 1.09; in experiment [4] it was -0.0806; in experiment [5], 0.853; in [6] it was 1.35. Also, the PBM binding z-score in [7] was determined as 0.656; in [8] it was 0.418; in experiment [9], 0.432.

Regarding GTACCAAGGTGAATAGGTCGTAGATGAGTAGGCG, the PBM binding z-score in experiment [1] was 1.92; in experiment [2], 2.94; in [3] it was 1.61; in experiment [4], -0.478; in experiment [5], 2.18; in [6] it was 1.83. Moreover, the figures for the PBM binding z-score in experiment [7] and in experiment [9] were 0.42 and 0.204, respectively.

Consider TCATATAGGTAAAAGCTGAAAGTCGGTGTGGTAA, for which the PBM binding z-score in [1] was -0.59; in [2], -0.0558; in [3], -0.318; in [4], 1.45; in [5], 0.496; in [6] it was -0.258. The PBM binding z-score in experiment [7] was -0.715; in [9], -0.102.

On to TCTCGAAGGACACGAAGGTCAGAGCTTTCCAGAG, for which the PBM binding z-score in [1] came to 3.75; in experiment [2], 2.99; in [3], 3.73; in experiment [4], 0.817; in [5], 1.94; in experiment [6], 2.03. Also, the PBM binding z-score in experiment [7] amounted to 0.331; in [9], 0.435.

(Values after the supplement of paper PMC6555819.)
